The list is not random: actives were taken first. Their share in the collection is about 7%.
HP1b chromo inh – inhibitors of HP1-beta chromodomain binding to methylated histone tails | P83916 | AlphaScreen HP1-beta / biotin-H3K9me3 peptide binding | Potency, µM (doses to about 114 µM), inactives show at the highest dose activity change, negative = inhibition, usual class: inhibitors | 390,000 compounds, 0.56% hits; also: potency is read from the fitted curve at half-maximal effect; nearly all actives have a fitted effect of over 70% in size
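AlphaScreen: HP1-beta (50 nM) preformed 30 min with biotin-H3(1-18)K9me3 peptide (50 nM) in PBS pH 7.4, 0.01% Tween-20. Compound added for 30 min at RT, then streptavidin donor/nickel chelate acceptor beads (10 ug/mL) for 30 min.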
KAT2A inh – inhibitors of human GCN5L2 histone acetyltransferase. AID 504327. 390,000 compounds, 0.21% hits. Potency, µM (top dose mostly 58.9 µM), without a hit: at the top dose activity change, negative = inhibition, most hits filed as inhibitors. GCN5L2 HAT assay, ThioGlo1 CoA-SH fluorescence; also: potency is read from the fitted curve at half-maximal effect; % is scaled to controls: 0 for no effect and ±100 for the full control effect
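Titration-based screen in which CoA formation is detected via maleimide probe ThioGlo1 (50uM) turning fluorescent on thiol reaction; substrates H3(1-25) 75uM and acetyl-CoA 70uM, GCN5L2 20nM, 20 min incubation at room temperature.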
PLK1 PBD inh – blocks phosphopeptide binding to human PLK1 polo-box domain; 360,000 compounds, 2.8% hits; Plk1 PBD binding of FITC phosphopeptide, fluorescence polarization; Potency, µM, inactives show max response, negative = inhibition, hits mostly inhibitors; also: potency is read from the fitted curve at half-maximal effect; series mostly up to about 57 µM; % is scaled to controls: 0 for no effect and ±100 for the full control effect; nearly all actives have a fitted effect of over 65% in size
Target sequence (P53350 whole entry, looked up, the tested form may be a part): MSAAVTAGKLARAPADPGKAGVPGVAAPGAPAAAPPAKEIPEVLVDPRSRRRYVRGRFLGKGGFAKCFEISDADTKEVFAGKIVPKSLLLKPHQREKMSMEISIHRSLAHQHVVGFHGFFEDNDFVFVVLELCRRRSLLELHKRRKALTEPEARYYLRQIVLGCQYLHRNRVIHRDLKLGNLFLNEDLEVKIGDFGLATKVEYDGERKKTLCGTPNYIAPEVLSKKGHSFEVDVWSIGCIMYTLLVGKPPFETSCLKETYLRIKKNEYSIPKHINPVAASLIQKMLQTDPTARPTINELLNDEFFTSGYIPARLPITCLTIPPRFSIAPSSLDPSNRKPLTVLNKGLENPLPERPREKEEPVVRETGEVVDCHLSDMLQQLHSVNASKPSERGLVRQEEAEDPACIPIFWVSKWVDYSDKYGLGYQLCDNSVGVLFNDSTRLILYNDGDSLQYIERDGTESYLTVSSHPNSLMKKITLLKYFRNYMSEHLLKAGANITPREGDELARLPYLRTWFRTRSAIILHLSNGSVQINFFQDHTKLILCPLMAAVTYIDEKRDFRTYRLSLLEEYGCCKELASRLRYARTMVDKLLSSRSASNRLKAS
BAZ2B block – BAZ2B (human) inhibition. Q9UIF8. AlphaScreen BAZ2B-H3K14Ac peptide displacement. Potency, µM (highest dose often 114 µM), for the others: at the highest dose activity change, negative = inhibition, most hits filed as inhibitors. 360,000 compounds, 4.4% hits. AID 504333; also: potency is read from the fitted curve at half-maximal effect; % is scaled to controls: 0 for no effect and ±100 for the full control effect; nearly all actives have a fitted effect of over 60% in size
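Multi-concentration screen (max 110 uM) measuring displacement of acetylated histone H3 peptide from BAZ2B by AlphaScreen, using 50 nM protein, 50 nM peptide and 10 ug/mL streptavidin donor plus Ni-chelate acceptor beads.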
JMJD2A Tudor – JMJD2A Tudor domain (human) inhibition | AlphaScreen JMJD2A-Tudor / H3K4me3 peptide binding | O75164 | 390,000 compounds, 4.4% hits | AID 504339 | Potency, µM (doses to about 114 µM), inactives show at the highest dose activity change, negative = inhibition, usual class: inhibitors; also: potency is read from the fitted curve at half-maximal effect; % is scaled to controls: 0 for no effect and ±100 for the full control effect; nearly all actives have a fitted effect of over 50% in size
PI5P4K alpha inh – inhibitors of human PI5P4K alpha; PI5P4Kalpha enzyme, ADP-Glo luminescence, 60 min; hits give low values; max response, %; 330,000 compounds, 1.2% hits; AID 652105; active = max response of -50% or lower; inconclusive = between -30% and -50%; inactive = -30% or higher; also: value at the top dose of about 77 µM; % is scaled to controls: 0 for no effect and ±100 for the full control effect
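qHTS, 1536-well: enzyme/substrate mix, compound by pin tool, 5 microM ATP final; RT 60 min; ADP-Glo reagents 1 (45 min) then 2 (30 min); luminescence.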
The depositor's hits bear a star; [ ] = remark or other dose. Unless noted, calls follow the shape of the dose curve; as a rule, active = well fitted curve in the direction sought with a large enough effect; inconclusive = small, poorly fitted or top-dose-only effect, or another doubt; inactive = no such curve, though single readings can be large; an effect the other way counts as inactive or inconclusive.

Nc1nc2c(F)c(F)c(F)cc2s1 was read as HP1b chromo inh 3%, KAT2A inh -12%, PLK1 PBD inh 27µM*, BAZ2B block -2%, JMJD2A Tudor -14% and PI5P4K alpha inh inconclusive.
Cc1cccc(Nc2ccc(S(=O)(=O)N3CCOCC3)cc2[N+](=O)[O-])c1 was read as HP1b chromo inh inconclusive, KAT2A inh 0%, PLK1 PBD inh -7%, BAZ2B block inconclusive, JMJD2A Tudor 10µM* and PI5P4K alpha inh -9.
`CCC1=NC(c2ccc(OC)cc2)N(O)C1(C)C` (stereo not drawn) gave HP1b chromo inh 35%, KAT2A inh 0%, PLK1 PBD inh -1%, BAZ2B block 7%, JMJD2A Tudor -3% and PI5P4K alpha inh 3.
`CCCCC(c1nnnn1CS(=O)(=O)c1ccc(C)cc1)N1CCN(C)CC1` (stereo not drawn) gave HP1b chromo inh 4%, KAT2A inh 5%, PLK1 PBD inh 21µM*, BAZ2B block -26%, JMJD2A Tudor inconclusive and PI5P4K alpha inh 2.
Screening CCC(NS(=O)(=O)c1cccs1)c1ccc(C)cc1 (stereo not drawn) returned HP1b chromo inh 31%, KAT2A inh -5%, PLK1 PBD inh -10%, BAZ2B block -5%, JMJD2A Tudor -9% and PI5P4K alpha inh 1.
For Cc1ccc2c(c1)C(c1ccc(F)cc1)N(C(=O)c1cccc(C(F)(F)F)c1)CC(=O)N2 (stereo not drawn) the results were HP1b chromo inh 38%, KAT2A inh -19%, BAZ2B block -4% and JMJD2A Tudor -29%.
COc1ccccc1NS(=O)(=O)c1cc(C(=O)NCc2ccco2)ccc1C was read as HP1b chromo inh 7%, KAT2A inh 2%, PLK1 PBD inh -2%, BAZ2B block -31%, JMJD2A Tudor 50µM* and PI5P4K alpha inh -8.
Cc1cc(C(=O)CSc2nncs2)c(C)n1-c1ccc2c(c1)OCO2 was read as HP1b chromo inh inconclusive, KAT2A inh -3%, PLK1 PBD inh -2%, BAZ2B block 45µM* and JMJD2A Tudor inconclusive.
`CCc1ccccc1NC(=O)CSC1=Nc2ccccc2C2=NC(Cc3ccccc3)C(=O)N12` (stereo not drawn) gave HP1b chromo inh 13%, KAT2A inh -4%, BAZ2B block -10% and JMJD2A Tudor -33%.
For CCOC(=O)C1CCN(Cc2cccc(OCc3ccccc3)c2)CC1 the results were HP1b chromo inh inconclusive, KAT2A inh -18%, PLK1 PBD inh 2%, BAZ2B block -12%, JMJD2A Tudor 8.9µM* and PI5P4K alpha inh 6.
O=C1CC(NS(=O)(=O)c2cc(F)ccc2F)CN1c1ccc2c(c1)OCCO2 (stereo not drawn) was read as HP1b chromo inh 12%, KAT2A inh -4%, PLK1 PBD inh -3%, BAZ2B block 15%, JMJD2A Tudor -7% and PI5P4K alpha inh 7.
For Cc1cc(Cl)ccc1NC(=O)Cn1nc(C)c2c(C)n(-c3ccccc3)nc2c1=O the results were HP1b chromo inh 8%, KAT2A inh inconclusive, BAZ2B block 56µM* and JMJD2A Tudor -34%.
Screening O=S(=O)(c1ccc(NC(=S)NC2CC2)cc1)N1CCOCC1 returned HP1b chromo inh 28%[57 µM], KAT2A inh -4%, PLK1 PBD inh inconclusive, BAZ2B block -1%, JMJD2A Tudor -7% and PI5P4K alpha inh 2.
For O=[N+]([O-])c1cc(Cl)cc(/C=N\Nc2ccccn2)c1O the results were HP1b chromo inh 10µM*, KAT2A inh -4%, PLK1 PBD inh 3.4µM*, BAZ2B block 4.5µM*, JMJD2A Tudor 10µM* and PI5P4K alpha inh -60*.
Screening CC1=C(C(N)=O)C(c2ccccc2Br)n2ncnc2N1 (stereo not drawn) returned HP1b chromo inh 26%[57 µM], KAT2A inh 18%, BAZ2B block -1% and JMJD2A Tudor 4%.
Screening O=C(N/N=C/c1ccccc1)c1ccc(N2CCCC2=O)cc1 returned HP1b chromo inh 14%, PLK1 PBD inh -20%, JMJD2A Tudor -9% and PI5P4K alpha inh -5.
For O=C(Nc1ccc(N2CCCCC2)cc1)C1CCCN1S(=O)(=O)c1ccc(F)cc1 (stereo not drawn) the results were HP1b chromo inh -11%, KAT2A inh -1%, PLK1 PBD inh 4%, BAZ2B block inconclusive, JMJD2A Tudor inconclusive and PI5P4K alpha inh -3.
Cc1ccc(CN2CCN(CC(=O)N/N=C/c3ccccc3F)CC2)cc1 was read as HP1b chromo inh 38%, KAT2A inh -2%, PLK1 PBD inh -12%, BAZ2B block -4%, JMJD2A Tudor -33% and PI5P4K alpha inh -4.
For CCn1nc(C)c(/C=N/NC(=O)c2ccc3c(c2)c(C)c(C)n3Cc2ccccc2)c1C the results were HP1b chromo inh -16%, KAT2A inh -9%, PLK1 PBD inh -13%, BAZ2B block inconclusive, JMJD2A Tudor 35µM* and PI5P4K alpha inh 6.
For O=C(NCc1ccccc1)C(c1cc2ccccc2o1)n1c(=O)c(-c2ccco2)nc2ccccc21 (stereo not drawn) the results were PLK1 PBD inh -27% and PI5P4K alpha inh inconclusive.
Screening COc1cc(/C=C2/C(=O)NN(c3ccccc3)C2=O)cc(Br)c1O returned HP1b chromo inh -24%, KAT2A inh -3%, PLK1 PBD inh -8%, BAZ2B block inconclusive, JMJD2A Tudor inconclusive and PI5P4K alpha inh -55*.
Screening CN(C)c1ccc(NC(=O)CC(NCc2ccccn2)C(=O)O)cc1 (stereo not drawn) returned HP1b chromo inh 30%, KAT2A inh 0%, PLK1 PBD inh -7%, BAZ2B block 5.6µM*, JMJD2A Tudor 18µM* and PI5P4K alpha inh 3.
For COC(=O)c1ccc(NC(=O)c2cc(S(=O)(=O)N3CCOCC3)cn2C)cc1 the results were HP1b chromo inh 36%, KAT2A inh -5%, BAZ2B block 1% and JMJD2A Tudor -11%.
Screening COc1ccccc1NC(=S)NNC(=S)Nc1ccc(OC(F)F)cc1 returned HP1b chromo inh inconclusive, KAT2A inh 2%, PLK1 PBD inh 24µM*, BAZ2B block -38%, JMJD2A Tudor 79µM* and PI5P4K alpha inh -25.
`Cc1nn(-c2ccc(C(=O)NCC(c3ccco3)N3CCCC3)cc2)c(C)c1Cl` (stereo not drawn) gave HP1b chromo inh 32%, KAT2A inh 0%, PLK1 PBD inh -1%, BAZ2B block 16%, JMJD2A Tudor -14% and PI5P4K alpha inh 4.
Screening C#CCOCCOCCOCCNc1nc(N2CCN(C(=O)CCCCCCCCCCNC(=O)[C@H](CCCCN)n3cc(C)nn3)CC2)nc(N2CCN(C(=O)CCCCCCCCCCNC(=O)[C@H](CCCN=C(N)N)n3cc(C[C@@H](C)CC)nn3)CC2)n1 returned HP1b chromo inh inconclusive, KAT2A inh -7%, PLK1 PBD inh 10%, BAZ2B block inconclusive, JMJD2A Tudor 56µM* and PI5P4K alpha inh -51*.
